# Laboratory results published in PubChem BioAssay (NCATS).
# Inconclusive results are not listed. Activity calls are given as the source filed them. Unless noted, calls follow the shape of the dose curve; as a rule, active = well fitted curve in the direction sought with a large enough effect; inconclusive = small, poorly fitted or top-dose-only effect, or another doubt; inactive = no such curve, though single readings can be large; an effect the other way counts as inactive or inconclusive.
# What was measured:
# [1] = Primary redox qHTS assay for identification of artifact compounds. (AID 1845223);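 also: 0% = DMSO and 100% = reference compound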
# Outline: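 Amplex Red (25 uM) and HRP (250 mU/mL) in HBSS, with compounds for 15 min, then 250 uM DTT for 30 min, room temperature, dark. Fluorescence 525/598 nm read; normalized to DMSO and 10 uM DA3003; Hill fit.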
# [2] = test system: HaCat; test: Cytotoxic Profiling of Annotated Libraries Using Quantitative High-Throughput Screening (AID 1296008); conditions: Five cell lines viability, CellTiter-Glo ATP luminescence, 48-72 h; max response: stronger effect = lower value; also: nearly all actives have a fitted effect of over 60% in size; also: potency is read from the fitted curve at half-maximal effect; as to max response: % is scaled to controls: 0 for no effect and ±100 for the full control effect
# Outline: (§1)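 Compounds were pin-transferred onto cells and incubated 48 or 72 hr at 37 degree Celsius, 95% humidity. CellTiter-Glo was added, plates sat 10 min at room temperature, then ATP-coupled luminescence was imaged as the viability read-out.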
# [3] = test system: SKOV3; test: Primary qHTS to identify gynecologic anti-cancer compounds using libraries of approved drugs and bioactive compounds (AID 1345084); conditions: Gynecologic cancer cell panel viability, ATPlite luminescence, 48 h; series mostly up to 57.5 µM; also: nearly all actives have a fitted effect of over 55% in size; also: potency is read from the fitted curve at half-maximal effect
# Outline: (§2)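 48 h compound exposure at 37 C, 5% CO2; five-point qHTS. ATPlite luminescence readout of cell ATP.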
# [4] = qHTS to identify inhibitors of the type 1 interferon - major histocompatibility complex class I in skeletal muscle: primary screen against the NCATS Mechanism Interrogation Plate v5.0 (MIPE) Libary (AID 1347411); also: nearly all actives have a fitted effect of over 65% in size; also: potency is read from the fitted curve at half-maximal effect;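 as to activity change, negative = inhibition: plate controls were vehicle for no effect and reference inhibitor for full effect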
# Outline: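 Immortalized human C25cl48 myoblasts with HiBit knocked into endogenous HLA-B*08:01 were stimulated with 4.0 ng/ml IFN-beta and exposed to compounds (11-point 1:3 titration, top 46 uM final) for 24 hrs at 37 C; HiBiT lytic luminescence measured.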
# [5] = qHTS drug screen for cell cycle checkpoint inhibitors in PARPi-resistant BRCA-mutant ovarian cancer cell lines. (AID 1963452; calls by dose curve); conditions: PEO1/OlaR viability, CellTiter-Glo luminescence, 96 h, stronger effect = lower value
# Outline: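 PEO1, PEO4 and PEO1/OlaR ovarian cancer cells, 600 per well, exposed 96 h at 37C to a dilution series. Viability read by CellTiter-Glo luminescence, normalized to DMSO and empty wells; activity summarized as Z-AUC.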
# [6] = molecular target: Cytochrome P450 2D6 (Homo sapiens) (UniProt P10635); test: Cytochrome P450 family 2 subfamily D member 6 (CYP2D6) small molecule antagonists: luciferase biochemical (cell-free) qHTS assay (AID 1645840; active = well fitted curve in the direction sought with a large enough effect in the repeat runs; an effect the other way counts as inactive or inconclusive; also: potency is read from the fitted curve at half-maximal effect; nearly all actives have a fitted effect of over 55% in size)
# Sequence of Cytochrome P450 2D6 (Homo sapiens) (P10635 whole entry, looked up): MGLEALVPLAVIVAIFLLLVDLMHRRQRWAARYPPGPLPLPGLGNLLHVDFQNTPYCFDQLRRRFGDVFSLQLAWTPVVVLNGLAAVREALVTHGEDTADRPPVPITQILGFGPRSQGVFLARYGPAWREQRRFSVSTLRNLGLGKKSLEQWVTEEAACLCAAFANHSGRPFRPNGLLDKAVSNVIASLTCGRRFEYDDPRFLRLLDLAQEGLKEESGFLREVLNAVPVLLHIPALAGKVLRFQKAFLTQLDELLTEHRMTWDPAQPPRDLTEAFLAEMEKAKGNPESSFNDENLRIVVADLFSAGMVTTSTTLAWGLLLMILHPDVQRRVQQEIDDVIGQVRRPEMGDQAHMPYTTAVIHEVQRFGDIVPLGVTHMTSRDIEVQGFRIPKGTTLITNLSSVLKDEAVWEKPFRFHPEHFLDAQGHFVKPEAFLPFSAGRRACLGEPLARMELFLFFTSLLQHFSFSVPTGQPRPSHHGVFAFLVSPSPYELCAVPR
# Outline: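 P450-Glo luminescent screen: recombinant CYP2D6 enzyme–proluciferin substrate mix preincubated with compound 10 min at room temperature, then NADPH regeneration added for 1 h at room temperature. Detection reagent added for 20 min; luciferin light read as relative luminescence units.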
# [7] = molecular target: Cytochrome P450 2C9 (Homo sapiens) (UniProt P11712); test: Cytochrome P450 family 2 subfamily C member 9 (CYP2C9) small molecule antagonists: luciferase biochemical (cell-free) qHTS assay (AID 1645842; active = well fitted curve in the direction sought with a large enough effect in the repeat runs; an effect the other way counts as inactive or inconclusive; also: nearly all actives have a fitted effect of over 55% in size; also: potency is read from the fitted curve at half-maximal effect; as to activity change, negative = inhibition: % is scaled to controls: 0 for no effect and ±100 for the full control effect)
# Sequence of Cytochrome P450 2C9 (Homo sapiens) (P11712 whole entry, looked up): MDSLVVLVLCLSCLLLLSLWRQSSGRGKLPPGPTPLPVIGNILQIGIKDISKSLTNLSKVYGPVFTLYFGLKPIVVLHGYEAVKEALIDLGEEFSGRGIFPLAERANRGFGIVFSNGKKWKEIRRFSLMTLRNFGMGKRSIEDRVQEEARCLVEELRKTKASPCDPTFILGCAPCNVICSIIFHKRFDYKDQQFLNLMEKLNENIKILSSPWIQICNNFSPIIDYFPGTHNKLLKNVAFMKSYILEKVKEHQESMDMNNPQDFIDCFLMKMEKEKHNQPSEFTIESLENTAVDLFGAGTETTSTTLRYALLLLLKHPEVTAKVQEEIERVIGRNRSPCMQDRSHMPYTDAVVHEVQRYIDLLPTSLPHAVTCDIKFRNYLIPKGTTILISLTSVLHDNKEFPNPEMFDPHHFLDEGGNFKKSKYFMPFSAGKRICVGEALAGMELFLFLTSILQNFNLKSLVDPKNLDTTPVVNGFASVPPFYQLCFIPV
# Outline: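 Luminescence, after 20 min with luciferin detection reagent, reflected CYP2C9 turnover during a 1 h NADPH-driven reaction at 37C. Enzyme-substrate mix contained 0.4% bovine serum albumin and was preincubated with compound 10 min at room temperature.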
# [8] = test system: NIH3T3; test: Cytotoxic Profiling of Annotated Libraries Using Quantitative High-Throughput Screening (AID 1296008); conditions: Five cell lines viability, CellTiter-Glo ATP luminescence, 48-72 h; max response: stronger effect = lower value; also: nearly all actives have a fitted effect of over 60% in size; also: potency is read from the fitted curve at half-maximal effect; as to max response: % is scaled to controls: 0 for no effect and ±100 for the full control effect
# Outline: as §1
# [9] = qHTS assay to identify inhibitors of the type 1 interferon - major histocompatibility complex class I in skeletal muscle: Counter screen cell viability and HiBit confirmation (AID 1347412); conditions: iHSKM muscle cells + IFN-b, HiBiT or CellTiter-Glo, 24 h; for activity change, negative = inhibition: at 45.9 µM (top of the series); also: potency is read from the fitted curve at half-maximal effect; as to activity change, negative = inhibition: % is scaled to controls: 0 for no effect and ±100 for the full control effect; as to all read-outs here: nearly all actives have a fitted effect of over 60% in size
# Outline: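 Human myoblast knock-in line, 4.0 ng/ml IFN-beta stimulation, 24 h compound treatment. Endpoints: HiBiT lytic luminescence (HLA-B level) and CellTiter Glo (ATP). Dosing 12 concentrations, 3-fold steps, 46 uM highest final.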
# [10] = P-glycoprotein substrates identified in KB-8-5-11 adenocarcinoma cell line, qHTS therapeutic library screen (AID 1346987); also: nearly all actives have a fitted effect of over 65% in size; also: potency is read from the fitted curve at half-maximal effect
# Outline: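 KB-8-5-11: colchicine-selected sub-line of KB-3-1 over-expressing P-gp; assay medium lacked colchicine. 72 h drug exposure at 37 degree C, CellTiter-Glo.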
# [11] = molecular target: N-terminal Xaa-Pro-Lys N-methyltransferase 1 (Homo sapiens) (UniProt Q9BV86); test: Confirmatory qHTS for Inhibitors of N-terminal methyltransferase 1 (NTMT1): MTaseGlo Assay (AID 1645874); also: potency is read from the fitted curve at half-maximal effect; nearly all actives have a fitted effect of over 65% in size
# Sequence of N-terminal Xaa-Pro-Lys N-methyltransferase 1 (Homo sapiens) (Q9BV86 whole entry, looked up): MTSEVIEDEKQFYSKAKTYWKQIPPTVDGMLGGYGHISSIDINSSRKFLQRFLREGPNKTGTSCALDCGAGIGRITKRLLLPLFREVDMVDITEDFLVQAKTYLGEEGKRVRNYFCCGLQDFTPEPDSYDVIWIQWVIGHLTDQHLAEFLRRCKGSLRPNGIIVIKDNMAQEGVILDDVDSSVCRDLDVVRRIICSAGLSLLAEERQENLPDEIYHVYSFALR
# Outline: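 Preincubation of NTMT1 (125 nM) plus SAM (100 uM) with test compounds lasted 15 min; methylation of 1 uM SPKRIA then proceeded 30 min in the dark at room temperature. Luciferase signal reported SAH produced.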
# [12] = molecular target: Catechol O-methyltransferase (Homo sapiens) (UniProt P21964); test: Confirmatory Screen for Target Class Profiling of Small Molecule Inhibitors of Methyltransferases (AID 1745852; calls by dose curve; also: potency is read from the fitted curve at half-maximal effect); conditions: MTase-Glo luminescence, SAH detection, recombinant enzyme; measured here: COMT max response; stronger effect = lower value
# Sequence of Catechol O-methyltransferase (Homo sapiens) (P21964 whole entry, looked up): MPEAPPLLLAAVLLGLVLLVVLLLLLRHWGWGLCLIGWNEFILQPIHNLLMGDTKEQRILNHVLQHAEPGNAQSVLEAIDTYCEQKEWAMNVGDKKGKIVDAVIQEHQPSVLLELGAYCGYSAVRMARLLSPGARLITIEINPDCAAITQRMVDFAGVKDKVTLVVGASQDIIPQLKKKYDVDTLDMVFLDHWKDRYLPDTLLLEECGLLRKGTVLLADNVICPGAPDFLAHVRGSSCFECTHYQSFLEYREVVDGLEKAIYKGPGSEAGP
# [13] = molecular target: Guanidinoacetate N-methyltransferase (Homo sapiens) (UniProt Q14353); test: as above; conditions: activity change, negative = inhibition: at 57.3 µM (top of the series) unless noted
# [14] = molecular target: Nicotinamide N-methyltransferase (Homo sapiens) (UniProt P40261); test: as above; conditions: MTase-Glo luminescence, SAH detection, recombinant enzyme; measured here: NNMT max response; stronger effect = lower value
# Sequence of Nicotinamide N-methyltransferase (Homo sapiens) (P40261 whole entry, looked up): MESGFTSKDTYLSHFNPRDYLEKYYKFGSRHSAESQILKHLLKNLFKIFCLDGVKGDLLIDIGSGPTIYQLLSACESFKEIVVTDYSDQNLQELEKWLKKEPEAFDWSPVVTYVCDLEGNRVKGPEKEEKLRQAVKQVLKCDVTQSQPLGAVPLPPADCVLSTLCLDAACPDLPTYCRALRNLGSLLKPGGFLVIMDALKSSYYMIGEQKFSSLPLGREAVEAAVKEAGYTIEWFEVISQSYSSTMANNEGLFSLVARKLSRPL
# [15] = molecular target: Phenylethanolamine N-methyltransferase (Homo sapiens) (UniProt P11086); test: as above; conditions: MTase-Glo luminescence, SAH detection, recombinant enzyme; measured here: PNMT max response; stronger effect = lower value
# Sequence of Phenylethanolamine N-methyltransferase (Homo sapiens) (P11086 whole entry, looked up): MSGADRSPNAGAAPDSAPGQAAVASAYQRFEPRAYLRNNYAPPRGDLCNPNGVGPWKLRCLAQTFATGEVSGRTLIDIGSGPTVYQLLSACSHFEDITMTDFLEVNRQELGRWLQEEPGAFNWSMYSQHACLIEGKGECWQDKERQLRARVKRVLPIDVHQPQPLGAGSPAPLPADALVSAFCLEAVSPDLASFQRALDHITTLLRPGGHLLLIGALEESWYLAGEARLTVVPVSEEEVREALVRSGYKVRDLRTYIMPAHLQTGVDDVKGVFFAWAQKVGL
# [16] = test system: CAOV3; test: Primary qHTS to identify gynecologic anti-cancer compounds using libraries of approved drugs and bioactive compounds (AID 1345084); conditions: Gynecologic cancer cell panel viability, ATPlite luminescence, 48 h; series mostly up to 57.5 µM; also: nearly all actives have a fitted effect of over 55% in size; also: potency is read from the fitted curve at half-maximal effect
# Outline: as §2
# [17] = measured here: PEO1 parental Z-AUC
smiles,measurement,setting,value
C=C(C)C(=O)OC1[C@@H]2C(=C)C(=O)O[C@@H]2C[C@@H](C)[C@@H]2C=CC(=O)[C@@]12C (some centres undefined),Potency,[1],inactive
same,outcome,[2],inactive
same,Potency,[3],inactive
Cc1nc2ccc(C(=O)N3CCC4(CC3)CC(=O)c3c(cnn3C(C)C)C4)cc2[nH]1,Potency,[4],inactive
same,Z-AUC,[5],-0.421 (inactive)
same,Z-AUC,[5]; [17],-0.389
same,Z-AUC,[5]; measured here: PEO4 Z-AUC,-0.0398
same,max response,[2],-28.8% (inactive)
CNCc1ccc(C)c(NC(=O)c2ccc(Nc3nc(-c4ccccc4)c4ccccc4n3)cc2)c1,Potency,[4],33 µM (active)
same,Potency,[6],12 µM (active)
same,Potency,[7],inactive
same,Z-AUC,[5],-0.484 (inactive)
same,Z-AUC,[5]; [17],-0.199
same,Z-AUC,[5]; measured here: PEO4 Z-AUC,-0.532
same,Potency,[8],18.4 µM (active)
same,"activity change, negative = inhibition",[9]; HiBiT,-20% (inactive)
CCCCn1c(-c2ccccc2)nc(-c2ccccc2)c1CN(Cc1ccc2c(c1)OCO2)Cc1ccc2c(c1)OCO2,Potency,[6],0.849 µM (active)
same,Potency,[7],2.68 µM (active)
same,Potency,[1],inactive
same,max response,[2],-27.1% (inactive)
same,Potency,[3],inactive
Nc1ncnc2c1ncn2[C@@H]1O[C@H](CO)C[C@H]1O,Potency,[10],0.001 µM (active)
same,Potency,[4],inactive
same,Z-AUC,[5],1.48 (inactive)
same,Z-AUC,[5]; [17],0.932
same,Z-AUC,[5]; measured here: PEO4 Z-AUC,0.673
same,max response,[2],-125% (inactive)
COc1cc2ncnc(Oc3cccc(NC(=O)Nc4cc(C(C)(C)C(F)(F)F)on4)c3)c2cc1OC,Potency,[7],12 µM (active)
same,Z-AUC,[5],0.198 (inactive)
same,Z-AUC,[5]; [17],0.387
same,Z-AUC,[5]; measured here: PEO4 Z-AUC,0.555
same,Potency,[2],5.17 µM (active)
same,Potency,[3],inactive
same,Potency,[9]; HiBiT,24.9 µM (active)
same,"activity change, negative = inhibition",[9]; Viability,-21.3% (inactive)
CC(C)(C)c1ccc(-c2nc3ccccc3[nH]2)cc1,Potency,[11],8.91 µM (active)
same,activity,[12],-68.9%
same,Potency,[13],10.5 µM (active)
same,activity,[14],-65.6%
same,activity,[15],-70.3%
same,Potency,[1],inactive
same,max response,[2],-8.47% (inactive)
same,Potency,[3],1 µM (active)
COc1cc(N2CCOCC2)ccc1Nc1ncc(F)c(Nc2ccccc2NS(C)(=O)=O)n1,Potency,[7],2.13 µM (active)
same,activity,[12],-0.204%
same,"activity change, negative = inhibition",[13],2.81%
same,activity,[14],3.16%
same,activity,[15],-0.832%
same,Potency,[1],inactive
same,Potency,[2],7.31 µM (active)
CC(=O)C1=C(O)C2c3c[nH]c4cccc(c34)CC2C(C)(C)N(C)C1=O (centres undefined),Potency,[10],9.2 µM (active)
same,max response,[2],-23.8% (inactive)
same,Potency,[16],inactive
same,Potency,[3],inactive
CC1CCC2C(C)(C)C(O)CCC2(C)C12Cc1c(O)cc3c(c1O2)CN(C(CCCN=C(N)N)C(=O)O)C3=O (centres undefined),Potency,[1],inactive
same,outcome,[2],inactive
same,Potency,[3],inactive
O=C1c2c(O[C@@H]3O[C@H](CO)[C@@H](O)[C@H](O)[C@H]3O)cc(O)cc2OC1(O)Cc1ccc(O)cc1 (some centres undefined),Potency,[1],inactive
same,outcome,[2],inactive
same,Potency,[16],10 µM (active)
Nc1nc(NCC2CCC(CNS(=O)(=O)c3cccc4ccccc34)CC2)nc2ccccc12 (centres undefined),Potency,[7],4.77 µM (active)
same,activity,[12],-12.1%
same,"activity change, negative = inhibition",[13],-4.41%
same,activity,[14],-26.1%
same,activity,[15],-28.4%
same,Potency,[1],inactive
same,Potency,[8],20.6 µM (active)
Cc1ccc(CCCO)c(NCc2ccc3nc(NCCCN4CCOCC4)n(Cc4nc(C)ccc4O)c3c2)c1,max response,[2],-12.2% (inactive)
C=C1C(=O)O[C@@H]2CC(C)=C([C@@H](C)CCCO)[C@@H](OC(=O)C(C)C)[C@H]12,activity,[12],-63.9%
same,"activity change, negative = inhibition",[13],0%
same,activity,[14],-0.804%
same,activity,[15],1.36%
same,max response,[8],-12.2% (inactive)
same,Potency,[16],inactive
C=C1[C@@H](C)[C@H]2[C@H](Cc3c[nH]c4ccccc34)NC(=O)[C@]23C(=O)/C=C/C(=O)[C@H](O)/C(C)=C\[C@@H](C)C/C=C/[C@H]3[C@@H]1O,Potency,[10],inactive
same,Potency,[8],3.55 µM (active)
same,Potency,[16],inactive
O=C(c1ccc(F)c(F)c1Nc1ccc(I)cc1F)N1CC(O)([C@@H]2CCCCN2)C1,Potency,[10],20.6 µM (active)
same,Potency,[1],inactive
same,Z-AUC,[5],-1.02 (inactive)
same,Z-AUC,[5]; [17],-0.911
same,Z-AUC,[5]; measured here: PEO4 Z-AUC,-1.32
Cc1cc(C)c(-c2csc(NC(=O)c3ccccc3)n2)c(C)c1,Potency,[8],8.2 µM (active)
same,Potency,[3],25.1 µM (active)
